Test results as given in PubChem BioAssay AID1159580 (chemical genetic matrix, 2015).
Where “and” joins values, the source holds several entries; their conditions need not be identical. Equal entries are not always repeated. About 2,000 (36%) of roughly 5,500 compounds were called active. Roughly 18% stayed inconclusive and do not appear here. Rule as the data show it: active = normalized growth mostly below about 0.91 (no sharp cut-off); inconclusive = no clear call, values can overlap the other calls; inactive = mostly above about 0.92. The list shows a part of the results.

Test: chemical genetic growth profiling, strain panel (AID 1159580);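 also: tested at 20 µM; growth read once vehicle control cultures reached saturation at 30 °C; 1 = growth at the plate median or of vehicle wells; lower values mean less growth of the strain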
Details: S. cerevisiae deletion strains, growth OD

Measured: normalized growth

Cc1cc(O)ccc1Cl
inactive: locus YAL026C, strain drs2, hits give low values 1.01 | locus YAL030W, strain snc1, hits give low values 1.02 | locus YBL061C, strain skt5, hits give low values 0.992 | locus YBR009C, strain hhf1, hits give low values 0.999 | locus YBR021W, strain FUR4, hits give low values 1.02 | locus YBR023C, strain chs3, hits give low values 1.01 | locus YBR171W, strain sec66, hits give low values 0.997 | locus YBR229C, strain ROT2, hits give low values 1 | locus YBR231C, strain swc5, hits give low values 0.993 | locus YBR279W, strain paf1, hits give low values 1.02 | locus YCL011C, strain gbp2, hits give low values 1.01 | locus YCL016C, strain dcc1, hits give low values 1.01 | locus YCL029C, strain bik1, hits give low values 0.983 | locus YCL069W, strain vba3, hits give low values 1.02 | locus YCR088W, strain abp1, hits give low values 1.01 | locus YDL005C, strain med2, hits give low values 1.02 | locus YDL035C, strain GPR1, hits give low values 0.955 | locus YDL040C, strain nat1, hits give low values 1 | locus YDL074C, strain BRE1, hits give low values 0.987 | locus YDL101C, strain DUN1, hits give low values 1.03 | locus YDL185W, strain tfp1, hits give low values 0.986 | locus YDL192W, strain arf1, hits give low values 1 | locus YDR001C, strain nth1, hits give low values 1.01 | locus YDR069C, strain doa4, hits give low values 1.03 | locus YDR101C, strain arx1, hits give low values 0.992 | locus YDR162C, strain NBP2, hits give low values 0.986 | locus YDR297W, strain sur2, hits give low values 1.03 | locus YDR318W, strain mcm21, hits give low values 0.993 | locus YDR334W, strain swr1, hits give low values 1.02 | locus YDR335W, strain msn5, hits give low values 1 | locus YDR388W, hits give low values 1 | locus YDR392W, strain spt3, hits give low values 0.944 | locus YDR502C, strain sam2, hits give low values 0.974 | locus YEL003W, strain gim4, hits give low values 1.01 | locus YEL037C, strain rad23, hits give low values 1.01 | locus YEL061C, strain CIN8 (second series), hits give low values 1.01 | locus YEL061C, strain CIN8, hits give low values 0.999 | locus YER015W, strain faa2, hits give low values 0.993 | locus YER016W, strain bim1, hits give low values 0.994 | locus YER110C, hits give low values 1.01 | locus YER111C, strain swi4, hits give low values 1.01 | locus YER155C, strain BEM2 (second series), hits give low values 0.991 | locus YER155C, strain BEM2, hits give low values 1 | locus YER167W, strain BCK2, hits give low values 0.997 | locus YFR010W, strain ubp6, hits give low values 1 | locus YGL078C, strain dbp3, hits give low values 0.981 | locus YGL086W, strain mad1, hits give low values 0.968 | locus YGL167C, strain pmr1, hits give low values 1.02 | locus YGL173C, strain kem1, hits give low values 0.948 | locus YGL227W, strain vid30, hits give low values 1 | locus YGL240W, strain doc1, hits give low values 0.999 | locus YGL248W, strain PDE1, hits give low values 1.02 | locus YGL253W, strain hxk2, hits give low values 1.01 | locus YGR135W, strain pre9, hits give low values 1.02 | locus YGR252W, strain gcn5, hits give low values 0.936 | locus YHR013C, strain ard1, hits give low values 1.13 | locus YHR027C, strain rpn1, hits give low values 0.991 | locus YHR030C, strain SLT2, hits give low values 0.999 and 0.932 | locus YHR079C, strain IRE1 (second series), hits give low values 1.01 | locus YHR079C, strain IRE1, hits give low values 0.954 | locus YHR094C, strain hxt1, hits give low values 1.01 | locus YHR129C, strain ARP1, hits give low values 1.01 | locus YHR142W, strain chs7, hits give low values 0.981 | locus YHR200W, strain rpn10, hits give low values 1 | locus YIL066C, strain RNR3, hits give low values 1 | locus YIL073C, strain SPO22, hits give low values 1.04 | locus YIL125W, strain kgd1, hits give low values 1.01 | locus YIR030C, strain dcg1, hits give low values 1 | locus YJL092W, strain hpr5, hits give low values 0.989 | locus YJL095W, strain BCK1 (second series), hits give low values 1.01 | locus YJL095W, strain BCK1, hits give low values 1.02 and 0.938 | locus YJL115W, strain asf1, hits give low values 1.02 | locus YJL129C, strain trk1, hits give low values 1 | locus YJL134W, strain LCB3, hits give low values 1.01 | locus YJL154C, strain vps35, hits give low values 1.01 | locus YJL164C, strain tpk1, hits give low values 1.02 | locus YJL166W, strain qcr8, hits give low values 1 | locus YJL168C, strain set2, hits give low values 1.01 | locus YJL187C, strain SWE1 (second series), hits give low values 1.02 | locus YJR043C, strain POL32, hits give low values 0.991 | locus YJR066W, strain TOR1, hits give low values 0.942
active: locus YAL021C, strain ccr4, hits give low values 1.11 [resistant] | locus YDR137W, strain rgp1, hits give low values 0.816 | locus YDR159W, strain sac3, hits give low values 0.784 | locus YDR195W, strain ref2 1.2 [resistant]
